Hit rate of the full screen: of about 220,000 compounds, about 130 (0.059%) were called active. Cut-off read from the data, not from the text of the source: active = inhibition above about 25%; inactive = the rest. The list comes from a sample in which actives are over-represented; it also holds similar structures and randomly drawn compounds.
molecular target: Furin (Homo sapiens) (UniProt P09958); test: furin protease activity blockers – biochemical, fluorescence intensity, primary screen (AID 463115); conditions: purified furin, fluorogenic substrate cleavage, active compounds read high; at 30 µM unless noted
Sequence (P09958 108-714 limits assumed): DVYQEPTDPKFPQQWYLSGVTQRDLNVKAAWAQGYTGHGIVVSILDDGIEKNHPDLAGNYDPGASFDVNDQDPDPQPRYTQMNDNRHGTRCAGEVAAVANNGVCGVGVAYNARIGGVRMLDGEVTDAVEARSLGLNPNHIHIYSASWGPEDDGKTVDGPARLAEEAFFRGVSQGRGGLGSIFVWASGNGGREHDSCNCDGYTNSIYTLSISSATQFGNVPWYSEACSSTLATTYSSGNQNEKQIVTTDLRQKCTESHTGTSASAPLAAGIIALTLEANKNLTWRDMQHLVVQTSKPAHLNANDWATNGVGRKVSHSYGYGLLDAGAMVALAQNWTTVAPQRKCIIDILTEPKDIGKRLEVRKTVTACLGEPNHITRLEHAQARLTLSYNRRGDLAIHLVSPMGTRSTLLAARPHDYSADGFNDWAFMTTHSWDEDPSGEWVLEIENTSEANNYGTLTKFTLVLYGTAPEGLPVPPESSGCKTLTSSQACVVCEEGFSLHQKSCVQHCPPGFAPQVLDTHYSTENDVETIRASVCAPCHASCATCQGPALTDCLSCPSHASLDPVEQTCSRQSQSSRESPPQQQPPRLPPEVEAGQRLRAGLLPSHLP

| Structure (SMILES) | inhibition |
| --- | --- |
| COC(=O)c1ccc(C(=O)OC)c(NC(=S)N2CCN(c3ccc(F)cc3)CC2)c1 | -22.8% (inactive) |
| Cc1ccc(N(Cc2cc3ccccc3[nH]c2=O)C(=O)c2cccs2)cc1 | -16% (inactive) |
| O=C(Nc1cccc(Cl)c1)c1cc([N+](=O)[O-])ccc1N1CCN(CCO)CC1 | -21.2% (inactive) |
| CC(=O)c1sc(NC(=O)c2ccc(C)cc2)nc1C | 26.4% [at 20 µM] (active) |
| O=S(=O)(c1ccc(F)cc1)N1CCN(Cc2ccccc2C(F)(F)F)CC1 | -12.9% (inactive) |
| COc1cccc(OCc2cc(/C=N/NC(=O)c3nc(Cl)c(Cl)c(N)c3Cl)ccc2OC)c1 | -20.2% [at 20 µM] (inactive) |
| C=CCC(CC=C)(C(N)=O)c1ccccc1 | -29.7% (inactive) |
| CCC(=O)Nc1nc2ccccc2n1Cc1ccccc1C | -19.3% (inactive) |
| Oc1ccccc1N1CCN(C(=S)NCc2ccccc2)CC1 | -19.1% (inactive) |
| CCOc1ccc(N2C(=O)/C(=C/c3ccc(C)o3)N(C)C2=S)cc1 | 3.15% (inactive) |
| C/C(=N\Nc1nc2ccccc2[nH]1)c1cccs1 | -12.4% (inactive) |
| CCOC(=O)c1nnn2c1nc(N1CCN(c3ccccc3)CC1)c1ccccc12 | -23.3% (inactive) |
| Cc1nnsc1C(=O)N/N=C/c1cccc(C(F)(F)F)c1 | 0.985% (inactive) |
| C=C(C)C1CC=C(C)/C(=N/NC(=O)CCCNc2cccc(C)c2)C1 (stereo not given) | -8.06% (inactive) |
| CC(C)C(O)C1CCN(Cc2nc(Cc3ccccc3Cl)no2)CC1 (stereo not given) | -21.2% (inactive) |
| Cc1nc2ccccn2c1C(=O)NN=C1CCN(C)CC1 | -16.6% (inactive) |
| CCOc1ncccc1C(=O)OCC(=O)NC1CC1 | -17.7% (inactive) |
| COc1cc(C)c(S(=O)(=O)N2CCOCC2)c(C)c1C | -15.3% (inactive) |
| O=C(Nc1ccccc1-c1nnn(CC(=O)N2CCCc3ccccc32)n1)c1cccc(Cl)c1 | -12.2% [at 20 µM] (inactive) |
| CCCC1OC23CCCCC2C(C#N)(C#N)C1(C#N)C(=N)O3 (stereo not given) | -12.5% (inactive) |
| O=C(O)CC/C(=N\NC(=O)c1ccc(F)cc1)c1ccc(Br)cc1 | -17.1% (inactive) |
| S=C(NN=C1CCN(Cc2ccccc2)CC1)NC1CCCCC1 | -25.8% (inactive) |
| Cc1ccc(C(=O)NC(=S)Nc2ccc3[nH]c(=O)[nH]c3c2)cc1C | -13.7% (inactive) |

| Structure (SMILES) | inhibition |
| --- | --- |
| CCC(=O)Nc1sc(C(=O)Nc2ccccc2)c(C)c1C(=O)OC | -21.3% (inactive) |
| Cc1ccc(-n2nc3cc(C)c(NC(=O)c4cccnc4)cc3n2)cc1 | 34.8% [at 20 µM] (active) |
| C=Cn1c(C(=O)O)ccc1-c1ccc(OC)cc1 | -9.46% (inactive) |
| CC1=CC=CN2C1=NC(=O)CC2(C)C(=O)N(CC(=O)NC1CCCC1)c1ccccc1C (stereo not given) | -22.6% (inactive) |
| O=C(O)/C(=C/c1cccnc1)NC(=O)c1ccccc1 | -17.1% (inactive) |
| CC1(C)CC(=O)C(CC(=O)N2CCC(Cc3ccccc3)CC2)C(=O)C1 | -13% (inactive) |
| COC(=O)/C=C/C(=O)NCc1ccco1 | -23.2% [at 20 µM] (inactive) |
| O=C(O)C1C2CC2CN1C(=O)c1ccc(Cl)cc1Cl (stereo not given) | -14.1% (inactive) |
| CC(Sc1nnc(Cc2ccc([N+](=O)[O-])cc2)o1)C(N)=O (stereo not given) | -20.4% [at 20 µM] (inactive) |
| C=C(C)C(=O)O[C@H]1C/C(C)=C\C(=O)/C=C(\C)[C@H](O)[C@@H]2OC(=O)C(=C)[C@@H]21 | -5.36% (inactive) |
| Cc1cc2nc(-c3ccc(NC(=O)c4cccnc4)cc3)oc2cc1C | -16% (inactive) |
| O=S(=O)(NCC1CCCO1)c1cnc(Cl)c(Cl)c1 (stereo not given) | -12.9% (inactive) |
| CCCCNC(=O)N1CCN(S(C)(=O)=O)CC1 | -17.1% (inactive) |
| CC(C)(C)c1nc2ccccc2c(=O)n1N1C(=O)c2ccccc2C1=O | -15.6% [at 20 µM] (inactive) |
| Cc1ccc(N(C(=O)Cc2cccs2)C2C=CS(=O)(=O)C2)cc1Cl (stereo not given) | -2.17% (inactive) |
| COc1ccc(OC)c(S(=O)(=O)NCCC(C)C)c1 | -25.7% (inactive) |
| CC1=C(C)CC(C(=O)NC(C)CCc2ccccc2)C(C(=O)O)C1 (stereo not given) | -15% (inactive) |
| CN(C)/N=C/c1cn(-c2ccccc2)nc1-c1cccnc1 | 1.34% (inactive) |
| O=C1N=C(N2CCc3ccccc3C2)S/C1=C\c1ccc(O)cc1 | -5.76% (inactive) |
| CCCc1c(C(=O)O)cnn1-c1ccc(Cl)cc1 | -33.8% (inactive) |
| O=C(Nc1cccnc1)c1cc2cc(Br)ccc2oc1=O | -18% (inactive) |
| CC12CN3CCN(CC(C3)/C1=N\NC(=O)c1ccccc1N)C2 | -14.7% (inactive) |
| CC(=O)NC(C)c1nc2ccccc2n1Cc1ccccc1F (stereo not given) | 29.1% [at 20 µM] (active) |

| Structure (SMILES) | inhibition |
| --- | --- |
| CCC(=O)N(Cc1cc2ccccc2[nH]c1=O)c1ccc(OC)cc1 | -11.6% (inactive) |
| Cc1cc(N=CC2=C(O)CCCC2=O)no1 | 42.3% (active) |
| CCOC(=O)/C(=C\c1ccc([N+](=O)[O-])cc1)C(=O)c1cc(C(C)=O)c(Nc2ccccc2)s1 | -2.4% (inactive) |
| C=CCOc1ccc(/C=N/NC(=O)C(C)Sc2ccccn2)cc1OCC (stereo not given) | -21.6% (inactive) |
| CC(C)(C)NC(=O)/C(=C/c1cccnc1)NC(=O)c1ccco1 | -17% (inactive) |
| Cc1nn(C)cc1C(=O)Nc1ccccc1Br | -17.2% (inactive) |
| COc1ccc(/C=C/C(=O)c2ccc(NS(=O)(=O)c3ccc(C)cc3)cc2)cc1O | -7.18% (inactive) |
| Cc1cc(OC(=O)c2ccccc2Cl)ccc1N1C(=O)CCC1=O | -16% (inactive) |
| O=C(NCc1ccco1)C(=O)c1cn(CC(=O)N2CCCCCC2)c2ccccc12 | -16.3% (inactive) |
| O=C(Nc1cnn(Cc2ccc(Cl)cc2)c1)C1CCCC1 | -14.4% [at 20 µM] (inactive) |
| COC(=O)c1sc(NC(=S)NC(=O)c2ccc(C)cc2)nc1C | -11.8% (inactive) |
| OCCC1CN(Cc2cccn2-c2nccs2)CCN1CCc1ccccc1 (stereo not given) | -12.8% (inactive) |
| COc1ccc(C2=NOC3(CC(=O)N(c4ccc(Cl)cc4)C3=O)C2)c(OC)c1 (stereo not given) | -21.1% [at 20 µM] (inactive) |
| CCCCNC(=O)OC(C)CNC(=O)OC (stereo not given) | -9.97% [at 20 µM] (inactive) |
| Cc1nc2sc(C(c3ccco3)N3CCC4(CC3)OCCO4)c(O)n2n1 (stereo not given) | -16.3% [at 20 µM] (inactive) |
| COc1ccc(NC(=O)C(NC(C)=O)C(=O)NCc2ccccc2Cl)cc1 (stereo not given) | -24.7% [at 20 µM] (inactive) |
| COc1ccc(C(=O)NC(=S)Nc2ccc(Cl)cn2)cc1OC | -15.4% (inactive) |
| COc1cc([C@H](Cc2ccccc2)NC(C)=O)oc(=O)c1 | -28.7% (inactive) |
| CCC(CC)c1nnc(NC(=O)c2nn(C)c(=O)c3ccccc23)s1 | -10.6% (inactive) |
| COc1cccc(/C=N/NC(=O)CNC(=O)c2ccc(S(=O)(=O)N3CCOCC3)cc2)c1OC | -9.37% (inactive) |
| CCC1C=C(c2ccccc2)C=CN=C1N(CC)CC (stereo not given) | -18.4% (inactive) |
| O=C(NC1CCN(Cc2ccccc2)CC1)c1cc(Br)c(Br)[nH]1 | -27.8% (inactive) |
| CNC(=O)c1[nH]cnc1C(=O)N[C@@H](CC(C)C)C(=O)OCc1ccccc1 | -29.8% (inactive) |

| Structure (SMILES) | inhibition |
| --- | --- |
| Cc1cc(Nc2ccc(N3CCOCC3)cc2)c2cccc(C)c2n1 | 3.96% (inactive) |
| CCc1cc(C(=O)OC)c(NC(=O)CC2Sc3ccc(C(F)(F)F)cc3NC2=O)s1 (stereo not given) | -18.6% (inactive) |
| C=CCn1c(C(C)NC(=O)CC)nc2ccccc21 (stereo not given) | -10.5% [at 20 µM] (inactive) |
| CCCOn1c(-n2nc(C)cc2C)nc2ccccc2c1=O | -1.39% [at 20 µM] (inactive) |
| NS(=O)(=O)c1ccc(NC(=O)COC(=O)c2ccco2)cc1 | -19.1% (inactive) |
| Cc1ccc(-n2nc3cc(Cl)c(NC(=O)c4ccco4)cc3n2)cc1 | -6.45% [at 20 µM] (inactive) |
| CC(CC(=O)O)CC(=O)NNC(=O)c1cccc(Br)c1 (stereo not given) | 4.22% (inactive) |
| COc1ccc(NS(=O)(=O)c2ccc(Oc3c(C#N)cccc3C#N)cc2)cc1 | -15.9% (inactive) |
| O=C(CNC(=O)COc1ccccc1)NCCc1ccccn1 | -14% (inactive) |
| CSc1nnc(SCc2nc3sc(C(=O)O)c(C)c3c(=O)[nH]2)s1 | -6.65% (inactive) |
| CCOC(=O)/C(C#N)=C\c1c(C)cc(C)c(COC(C)=O)c1C | -3.87% [at 20 µM] (inactive) |
| CC(C)CCN1CCN(Cc2ccc(C(F)(F)F)cc2)CC1CCO (stereo not given) | -11.2% (inactive) |
| O=C(/C=C/c1ccc(Cl)cc1)Nc1ccc(Br)cn1 | -19.6% (inactive) |
| COC(=O)CCc1sc(Nc2ccc(Br)cc2)nc1-c1ccc(OC)cc1 | -10.8% (inactive) |
| COc1ccccc1N1CCN(/N=C\C(Br)=C\c2ccccc2)CC1 | -19% (inactive) |
| Cn1c(SCC(=O)c2ccc(F)cc2)nnc1-c1ccccn1 | -22.4% (inactive) |
| O=C(NN1C(=O)C2C(C1=O)C1C=CC2C12CC2)c1ccccc1Cl (stereo not given) | -7.61% (inactive) |
| CC(=O)C1=C(C)NC(=O)NC1c1cc(Br)ccc1OCC#N (stereo not given) | -17.2% [at 20 µM] (inactive) |
| O=C(NC1CCN(Cc2ccccc2)CC1)c1c(F)cccc1F | -12.2% (inactive) |
| CC1CCCC(C)N1/N=C/c1ccccc1OC(F)F (stereo not given) | -34.3% (inactive) |
| CC(C)NC(=O)C(=O)N/N=C/c1ccco1 | -9.76% [at 20 µM] (inactive) |
